CatS inh: inhibitors of human cathepsin S | P25774 | recombinant cathepsin S, AMC dipeptide fluorescence, pooled mixtures | inhibition, %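 (tested at 5 µM per compound within 10-compound mixtures)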 | 62,000 tested, 0.06% active | AID 501; in the data active means inhibition above about 32%, passing the limit was not always enough;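 further: 0% = enzyme without compound and 100% = blank without enzyme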
CatB mixtures: inhibitors of human cathepsin B in compound mixtures | 62,000 tested, 0.06% active | Purified cathepsin B, AMC dipeptide fluorescence | AID 488 | inhibition, %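 (ten-compound pools at 5 µM per compound and 50 µM total)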 | P07858; in the data active means inhibition above about 22%, passing the limit was not always enough;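 further: 0% = enzyme without compound and 100% = no enzyme blank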
CatB block: blocks human cathepsin B protease activity | P07858 | purified cathepsin B, fluorogenic substrate, fluorescence | inhibition, %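 (tested at 10 µM)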 | 63,000 tested, 0.1% active | AID 453; in the data active means inhibition above about 21%;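 further: 0% = enzyme with no compound and 100% = no enzyme blank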
Htt clearance: mutant huntingtin protein clearance. HeLa Exon1htt(103Q)mCFP, aggregate imaging; zero = plate's median compound well. inhibition, % at 1.5 µM. 47,000 tested, 0.42% active. AID 853;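 active means inhibition of aggregate fluorescence above about 70%, also judged a hit by eye on the cell image, limit read from the data, passing the limit was not always enough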;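 further: cells exposed to compound for three days before fixation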
WNV protease inh: inhibitors of West Nile virus NS2B-NS3 protease; P06935; WNV NS2B-NS3 protease, fluorogenic substrate Ex360/Em465; hits give low values; z-score (concentration not given with the values); 65,000 tested, 0.18% active; in the data active means z-score below about -3
CatL inh: blocks human cathepsin L protease activity; purified cathepsin L, fluorogenic substrate, fluorescence; inhibition, %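 (tested at 10 µM)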; 58,000 tested, 0.17% active; AID 460; in the data active means inhibition above about 45%;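 further: 0% = enzyme with no compound and 100% = no enzyme blank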
Target sequence (P07711 114-288 limits assumed): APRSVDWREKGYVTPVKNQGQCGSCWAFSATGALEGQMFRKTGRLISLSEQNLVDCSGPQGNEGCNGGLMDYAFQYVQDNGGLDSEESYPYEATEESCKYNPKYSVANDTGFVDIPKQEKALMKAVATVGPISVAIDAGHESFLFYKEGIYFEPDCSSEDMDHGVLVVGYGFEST
Target sequence (P07711 292-333 limits assumed): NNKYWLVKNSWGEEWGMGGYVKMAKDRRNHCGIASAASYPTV
Numbers without * were called inactive; . = not tested or not shown. In the library only some 0.61% were active in any assay of this set; here they are far more common.

SMILES	CatS inh	CatB mixtures	CatB block	Htt clearance	WNV protease inh	CatL inh
COc1ccc(N2CCN(CC(=O)Nc3cc(C)on3)CC2)cc1	6	-1	4	.	-0.16	14
O=C(CCCc1cccs1)Nc1nc2c(s1)CCCC2	7	7	-2	0	-0.21	48*
CCO/N=C(/C)c1c(O)c(C)c(-c2ccccc2)n(-c2ccccc2)c1=O	.	.	.	-38	.	.
O=C(NCCCCCCNC(=O)c1ccc(Br)s1)c1ccc(Br)s1	.	.	.	-8	.	.
Nc1nonc1-c1nc2ccccc2n1CC(=O)O	.	.	.	-31	.	.
COc1ccc(CC(=O)Nc2oc(-c3ccccc3)c(-c3ccccc3)c2C#N)cc1OC	4	5	0	-11	-1.2	-4
O=C(Nc1nnc(/N=C/c2ccco2)s1)c1ccc(F)cc1	43	1	3	71*	0.8	2
COc1ccc(CCNC(=O)c2c(O)c3cccc4c3n(c2=O)CC4)cc1	4	-5	0	.	-4.7*	1
CCc1nc(N)c(C#N)c(-c2ccncc2)c1C	8	-7	0	.	-0.12	-3
N#Cc1nc(N2CCCCC2)nc(N2CCOCC2)n1	58*	7	13	.	0.4	58*
CCN1C(=O)CC(C(=O)O)SC1=Nc1ccc(OC)cc1 (stereo unspecified)	-4	3	3	.	-0.05	17
CCn1c2ccccc2c2cc(NC(=O)CSc3nnc(-c4ccccc4OC)n3N)ccc21	-5	0	0	76*	-0.95	-14
Cn1c(C(=O)NCCN2CCOCC2)cc2c(=O)n(C)c3ccccc3c21	81*	2	-3	28	-0.57	.
Cc1nc(-c2cccc(NS(=O)(=O)c3ccc4ccccc4c3)c2)cs1	.	.	.	21	.	.
O=C(NC1CCCCC1)c1nc2c(nnn2Cc2ccccc2Cl)c(=O)[nH]1	-6	4	6	74*	-0.47	-2
O=C(NC1CCCCC1)N1CCCC1	.	.	.	61	.	.
N#Cc1nc(N2CCCC2)nc(N2CCCC2)n1	20	6	1	73*	0.37	15
O=C1CCc2nc3sc4c(c3c(=O)n2N1)CCCC4	6	3	4	84*	0.82	-1
COc1ccc(-c2nnc(SCC(=O)Nc3ncc(C)s3)n2-c2ccccc2)cc1OC	-2	-1	4	.	0.92	8
CCSc1nc2ccccc2n1CC(=O)N1CCCCC1	55	49	1	.	0.91	56*
CCOC(=O)c1c(C)[nH]c(N=Nc2ccccc2C)c1C	.	.	.	12	.	.
CCCS(=O)(=O)N1CCN(C(=O)COc2ccc(OC)cc2)CC1	.	.	.	33	.	.
O=C(CCn1c(=O)oc2ccccc21)N(Cc1ccccc1)c1ccccn1	.	.	.	73*	1.1	.
COc1ccccc1-c1cc2nc(C)c(CCC(=O)NC(C)CCc3ccco3)c(C)n2n1 (stereo unspecified)	.	.	.	22	.	.
COc1cc(SC)ccc1C(=O)Nc1ccon1	17	7	9	73*	1.2	-1
SMILES	CatS inh	CatB mixtures	CatB block	Htt clearance	WNV protease inh	CatL inh
CC(=O)OC1c2ccccc2C(=O)N1Cc1ccccc1 (stereo unspecified)	.	.	.	-6	.	.
c1coc(-c2nn3c(Cn4nnc5ccccc54)nnc3s2)c1	-7	4	1	14	0.26	20
O=C(NC1CCCC1)C1C2C=CC(C2)C1C(=O)N1CCOCC1 (stereo unspecified)	-1	0	-1	78*	-0.02	-4
O=C1c2ccccc2C(O)(Cc2ccccc2)N1C1CCCCC1 (stereo unspecified)	-1	3	9	.	-0.37	104*
CC(=O)N1CN(CCCn2ccnc2)Cc2c1sc1c2CCCC1	-7	1	1	.	-0.33	15
O=C(NCCc1ccccc1)c1c(O)c2cccc3c2n(c1=O)CC3	11	-3	-1	.	-0.46	-3
CC(C)C(=O)N1CCN(c2ccc(NC(=O)c3cccs3)cc2)CC1	.	.	.	79*	.	.
COC(=O)c1cccc(S(=O)(=O)N2CCC(C)CC2)c1	2	4	2	71*	0.45	4
CCCCn1ccnc1C(=O)c1cccc(S(=O)(=O)N2CC(C)CC(C)C2)c1 (stereo unspecified)	.	.	.	7	.	.
COc1ccc(N(CC(=O)O)S(=O)(=O)c2cccnc2)cc1	-2	4	-2	71*	-0.55	8
Cc1nnc(SCc2nnc(-c3ccccc3Br)o2)n1-c1ccccc1	5	8	0	.	-0.35	82*

Compound activity from PubChem BioAssay.
